From PubChem BioAssay
GLP-1R inv ag = qHTS of GLP-1 Receptor Inverse Agonists (Inhibition Mode). actives 1.6% (n = 410,000). HEK293 GLP-1R CRE-luciferase, luminescence, 24 h; GLP-1R form is constitutively active. Potency, µM (highest dose often 38.3 µM), for the others: top-dose activity change, negative = inhibition, most hits filed as inhibitors. AID 624417, 2012; further: on the % scale 0 is the no-effect control and ±100 the full control effect; nearly all actives have a fitted effect of over 55% in size
Target sequence (P43220 whole entry, looked up): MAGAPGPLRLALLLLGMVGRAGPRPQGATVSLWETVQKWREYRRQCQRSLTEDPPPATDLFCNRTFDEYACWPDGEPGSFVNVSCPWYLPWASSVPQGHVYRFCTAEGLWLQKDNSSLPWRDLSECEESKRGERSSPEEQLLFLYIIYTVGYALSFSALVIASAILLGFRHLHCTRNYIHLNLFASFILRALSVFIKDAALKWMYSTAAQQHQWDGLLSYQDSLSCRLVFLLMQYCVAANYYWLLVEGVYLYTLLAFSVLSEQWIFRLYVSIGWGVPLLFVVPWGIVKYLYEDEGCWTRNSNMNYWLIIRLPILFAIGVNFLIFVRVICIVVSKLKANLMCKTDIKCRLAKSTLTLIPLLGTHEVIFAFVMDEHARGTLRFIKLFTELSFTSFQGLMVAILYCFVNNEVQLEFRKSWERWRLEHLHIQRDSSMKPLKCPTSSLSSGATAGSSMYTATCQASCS
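Stable HEK293 clone (constitutively active GLP-1R + cAMP-response luciferase); 200 cells/uL plated, 12 h pre-culture, compound 24 hr, 37 deg C/5% CO2; detection reagent 12 min RT; luminescence.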
VP16 counter = VP16 counterscreen qHTS for inhibitors of ROR gamma transcriptional activity. Drosophila S2 Gal4-VP16 UAS-luciferase, luminescence, 20 h. Potency, µM (doses to about 53.6 µM), without a hit: at the highest dose activity, negative = inhibition, most hits filed as inhibitors. actives 3.5% (n = 310,000). AID 2546, 2010;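 further: Gal4-VP16 expression switched on by copper sulfate through the metallothionein promoter; on the % scale 0 is the no-effect control and ±100 the full control effect; nearly all actives have a fitted effect of over 50% in size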
GLP1R cytotox = qHTS of GLP-1 Receptor Inverse Agonists: Cytotox Screen | HEK293 cAMP-luciferase reporter cells, luminescence, 24 h | Potency, µM (highest dose often 38.3 µM), without a hit: at the top dose activity change, negative = inhibition, actives largely listed as inhibitors | actives 0.13% (n = 410,000) | AID 624418, 2012;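 further: loss of luciferase light is scored as toxicity; on the % scale 0 is the no-effect control and ±100 the full control effect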
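Luminescence readout: signal drop marks cytotoxicity. Plated cells grew 12 h at 37 °C, 5% CO2, received 23 nL compound for 24 h, then got luciferase reagent, read after 12 min at RT.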
GLP-1R agonist = qHTS of GLP-1 Receptor Agonists | actives 0.007% (n = 380,000) | HEK293 GLP-1R CRE-luciferase, luminescence, 4-6 h; cells express a hypersensitive GLP-1R form | Potency, µM (doses to about 45.6 µM), for the others: at the highest dose activation, usual class: activators | AID 624172, 2012 | Glucagon-like peptide 1 receptor (Homo sapiens), P43220; further: % of control where 0% means no effect
RORg inh = qHTS for inhibitors of ROR gamma transcriptional activity; Drosophila S2 Gal4-RORgamma UAS-luciferase reporter, 20 h; Potency, µM (top dose mostly 53.6 µM), inactives show at the top dose activity change, negative = inhibition, most hits filed as inhibitors; actives 5.4% (n = 310,000); AID 2551, 2010; further: on the % scale 0 is the no-effect control and ±100 the full control effect; nearly all actives have a fitted effect of over 60% in size
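ROR gamma transcriptional activity was tracked as Gal4-UAS luciferase output in stably transfected Drosophila Schneider cells, with compound added 1 hr before 700 uM copper sulfate induction and a 20 hr ambient-temperature incubation.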
* hit, by the source's call; u = inconclusive; x = no result given; ! = a repeat was not active; [ ] = remark or other dose. Only some compounds are listed: those with a hit (about 5.9% of all), similar ones and a draw of the others. The call rests on the fitted dose curve; in most records, active means well fitted curve in the direction sought with a large enough effect; inconclusive means small, poorly fitted or top-dose-only effect, or another doubt; inactive means no such curve, though single readings can be large; an effect the other way counts as inactive or inconclusive. Potency means the concentration at half of the fitted maximal effect.

SMILES	GLP-1R inv ag	VP16 counter	GLP1R cytotox	GLP-1R agonist	RORg inh
Cc1nn(-c2ccc(Cl)cc2)c(=O)c2ccccc12	-23%	13%[10 µM]	4%	15%	7%
O=C(N/N=C1\CC(c2ccccc2)Oc2ccccc21)c1ccccn1 (centres undefined)	-17%	-8%	16%	3%	u
COc1cc(NC(=O)N2CCC3(CC2)Nc2ccccc2-n2cccc23)cc(OC)c1OC	u	x	-10%	x	x
O=C(N/N=C/c1ccccc1O)NC12CC3CC(CC(C3)C1)C2	10µM*	16µM*	-4%	21%	u
CC(C)(C)c1ccc(C(=O)N2CCCCCC2=O)cc1	u	2.2µM*	38%	2%	u
COc1ccc2c(c1)O[C@H](c1ccc3c(c1)OCO3)[C@@H](OC(=O)NS(=O)(=O)c1ccc(C)cc1)C2=O	x	2%	x	x	4%
CCc1nnc(NC(=O)c2ccc3ccccc3n2)s1	7.9µM*	-2%	u	-2%	3%
CC(C)(C)C1CCc2c(sc(NC(=O)CCC(=O)O)c2C(=O)Nc2ccccc2C(F)(F)F)C1 (centres undefined)	u	x	1%	x	x
O=C(Nc1ccc(NC(=O)c2cccc([N+](=O)[O-])c2)cc1)c1cccc([N+](=O)[O-])c1	-8%	-7%	2%	-5%	10%
CCOc1ccccc1C(=O)NCCNC(=O)c1ccccc1OCC	18%	x	14%	10%	x
O=C(CSc1cccc[n+]1[O-])Nc1ccccc1Oc1ccccc1	u	7.9µM*	0.79µM*	3%	6.3µM*
Cc1oc(-c2ccc(Cl)cc2)nc1Cn1c(=O)cc(-c2ccccc2)c2c(C)nn(C)c21	0%	x	12%	x	x
CCCC(C)C(=O)Nc1nc(C)c(-c2csc(Nc3ccc(Cl)cc3)n2)s1 (centres undefined)	u	11µM*	2%	-2%	u
O=C(/C=C/c1ccco1)NC(=S)Nc1cc(C(F)(F)F)ccc1N1CCOCC1	u	u	1%	1%	6.3µM*
O=C(NNC(=O)c1cnccn1)c1ccc(Cl)cc1	u	16µM*	-13%	2%	8.9µM*
O=C(CCN1C(=O)/C(=C/c2ccccc2)SC1=S)NCCc1ccc(O)cc1	5µM*	u	u	-5%	u
N#CCSc1nc2ccccc2c(=O)n1CCC(=O)NCCc1ccccc1	44%	-4%	2%	19%	0%
O=C(O)c1ccc(N/N=C/c2cc3cc4c(cc3nc2Cl)OCCO4)cc1	u	4µM*	97%	-1%	2.5µM*
CC(C)(C)OC(=O)NC(Cc1ccccc1)C(O)c1ccco1 (centres undefined)	x	-6%	x	x	17%
CCOc1ccc(S(=O)(=O)Nc2ccc(F)cc2)c(C)c1C	0%	18µM*	-17%	-6%	u
CC1CC(C)(C)NC(=S)N1CC(=O)N(C)Cc1ccccc1 (centres undefined)	3%	-20%	14%	3%	18µM*
CCCn1c(CN2CCN(c3ccc(OC)cc3)CC2)nc2c1c(=O)[nH]c(=O)n2C	11%	x	-16%	7%	x
CC(C)(C)Nc1oc(-c2ccccc2)nc1-c1cccc2ccccc12	x	-4%	x	x	-11%
Cc1ccc(/C=C/C(=O)Nc2ccc3nc(N4CCC(C)CC4)cc(C)c3c2)cc1	5%	x	4%	-1%	x
CCOc1ccccc1NC(=O)Cn1c(=O)n(Cc2ccc(C(=O)NCCCOC)cc2)c(=O)c2ccccc21	-7%	x	-3%	-2%	x
SMILES	GLP-1R inv ag	VP16 counter	GLP1R cytotox	GLP-1R agonist	RORg inh
COc1cccc(C2CC(c3ccccc3Cl)Nc3ncnn32)c1 (centres undefined)	40%	x	2%	-5%	x
N#Cc1ccc(/C=C/C(=O)c2cccnc2)cc1	u	u	u	-8%	7.9µM*
CC1=NN(c2nc3ccccc3[nH]2)C(=O)/C1=C/N(C)C	-9%	u	-7%	-2%	5µM*
Cc1nn(CCc2n[nH]c(=S)n2C2CCCCC2)c(C)c1Br	u	u	-9%	-10%	5.6µM*
N#C/C(=C\c1ccc(O)c(O)c1)C(=O)NCCCc1ccccc1	u	11µM*	-17%	8%	22µM*!
C[C@@H]1CCC[C@]2(C)CCCC[C@@]12O	x	2%	x	x	-26%
Cc1ccc(C(=O)CN2C(=O)c3ccccc3S2(=O)=O)cc1	u	u	3%	-5%	2.2µM*
CCSc1nc2ccccc2n1Cc1cccc([N+](=O)[O-])c1	11µM*	-11%	3%	20%	16%
Cc1ccc(Nc2cc(C)nc3ncnn23)c(Cl)c1	11%	u	-2%	-3%	u
CCC(C)NC(=O)c1cccc(OCc2c(C)noc2C)c1 (centres undefined)	-3%	3%	-4%	5%	-31%
COC(=O)C/C=C\[C@H](C)[C@@H](OCc1ccccc1Br)C(C)C	x	-6%[10 µM]	x	x	-18%[10 µM]
CC(C)C[C@H](NC(=O)[C@H](CCCCN)NC(=O)[C@H](CCC(N)=O)NC(=O)[C@H](Cc1cnc[nH]1)NC(=O)[C@H](Cc1cnc[nH]1)NC(=O)[C@@H](N)C(C)C)C(=O)N[C@H](C(=O)N[C@@H](Cc1ccccc1)C(=O)N[C@@H](Cc1ccccc1)C(=O)N[C@@H](C)C(=O)N[C@@H](CCC(=O)O)C(=O)N[C@@H](CC(=O)O)C(=O)N[C@H](C(=O)NCC(=O)N[C@@H](CO)C(=O)N[C@@H](CC(N)=O)C(=O)N[C@@H](CCCCN)C(=O)O)C(C)C)C(C)C	x	-4%	x	x	2%
NC(=O)C1CCN(C(=O)COc2ccc3ccccc3c2Br)CC1	4%	u	-4%	-6%	1.8µM*
CCN(CC)Cc1nc2c(c(=O)[nH]1)C1(CCCCC1)Cc1ccccc1-2	-6%	11µM*	3%	1%	11µM*
O=C(NCc1ccc(F)cc1)C1CCCCN1S(=O)(=O)c1ccc(F)cc1 (centres undefined)	-16%	x	8%	x	x
O=C(COc1ccc(/C=N/NS(=O)(=O)c2ccccc2)cc1)NCc1ccccc1	-9%	-9%	-19%	-8%	39%
COc1cc(OC)cc(C(=O)Nc2nc3ccccc3[nH]2)c1	u	5.6µM*	u	3%	3.2µM*
CC1CCCN(C(c2cccs2)c2nnnn2Cc2ccccc2)C1 (centres undefined)	11µM*	1%	-3%	6%	39%
CCCOc1cccc(-c2cc(C(=O)N/N=C/c3cccnc3)c3ccccc3n2)c1	-27%	9%	15%	-5%	8%
O=C(O)c1cccc2cccnc12	10%	-12%	0%	-24%	-15%
COc1ccccc1NC(=O)Nc1nc(CC(=O)Nc2cc(F)ccc2F)cs1	5.6µM*	x	u	-6%	x
O=C(NC(=S)NCc1ccccc1)c1cccnc1	17%	u	0%	7%	11µM*
CC(C)CC(=O)NC(=S)Nc1nc(-c2ccccc2)cs1	u	5.6µM*	-13%	1%	6.3µM*
